Measurements reported in PubChem BioAssay AID1789 (The Scripps Research Institute Molecular Screening Center, 2009).
Hit rate of the full screen: of about 290,000 compounds, about 2,700 (0.93%) were called active. This is one part of a sample in which actives are shown more often than they occur. A number with no mark means an inactive call.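 Rule for the calls: active = inhibition above the screen-wide mean plus 3 SD, computed separately per campaign (cut at about 16% in these data); inactive = the rest.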 Square brackets hold non-standard residues; d marks the D form. Peptide text beside a SMILES is read from it. * marks the point of attachment. PhAc = O=C(Cc1ccccc1)*

These molecules were tested on Heat shock protein HSP 90 (rabbit reticulocyte lysate; luciferase refolding) (assay: HSP90 inhibitors, primary screen, cell lysate, luminescence (AID 1789;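 note: 0% = DMSO wells and 100% = 60 µM geldanamycin wells; inhibitors lower the luminescence because luciferase stays unfolded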)). Conditions: 3 h, at 5.6 µM, active compounds read high.
Cc1nc2cc3c(cc2s1)OCO3 was tested, and the inhibition was 5.26%.
Cc1cc(N2CCOCC2)nc(-c2ccc(Br)cc2)n1 gave an inhibition of 7.23%.
Cc1c(C(=O)N(C)CCc2cnn(C)c2)oc2c(F)cccc12 showed an inhibition of -3.1%.
CC(=O)Nc1ccc(-c2nc3ccccc3o2)cc1 was tested, and the inhibition was 2.88%.
Molecule O=C(NCCc1ccccn1)c1ccc(COc2ccccc2)o1 has an inhibition of 9%.
Molecule O=C(Cn1nc(C(=O)O)c2ccccc2c1=O)Nc1ccc(F)cc1 has an inhibition of 0.16%.
With COc1ccc(C(=O)Nc2ccccc2C(=O)NCc2ccco2)cc1 the inhibition was -2.57%.
COC(=O)c1ccc(COc2ccc(C#N)cc2)o1 showed an inhibition of -2.93%.
For CCCCCNC(=O)c1cccnc1SCC(=O)Nc1ccccc1OC, the inhibition was 0.66%.
COCC1CCN(C(=O)CCc2nnc(C3(c4ccc(Cl)cc4)CCC3)o2)C1 (stereo not drawn) gave an inhibition of -3.96%.
COc1ccc(C=Nc2cccc3ncccc23)cc1 gave an inhibition of 7.77%.
In the case of O=C(N/N=C/c1ccoc1)c1ccc(Cl)cc1Cl, the inhibition is reported as -0.55%.
Molecule COc1ccc(C(C(=O)NC2CCCC2)N(CCCO)C(=O)Cn2nnc(-c3ccc(C)o3)n2)cc1 (stereo not drawn) has an inhibition of -2.61%.
In the case of CC(=O)c1ccc(S(=O)(=O)N(C)CCCC(=O)N(C)Cc2ccccc2F)cc1, the inhibition is reported as 0.72%.
With N/C(=N\OC(=O)c1ccc([N+](=O)[O-])cc1)c1ccccn1 the inhibition was 2.51%.
CCOc1ccc(S(=O)(=O)N2CCCC(C(=O)N3CCC(C(N)=O)CC3)C2)cc1Cl (stereo not drawn) gave an inhibition of -3.03%.
C=CCn1c(C)cc(C(=O)CN2C(=O)c3ccccc3C2=O)c1C gave an inhibition of -0.12%.
COC(=O)C1(C)CC1(c1ccccc1)c1ccccc1 (stereo not drawn) gave an inhibition of 1.72%.
For O=S(=O)(NC1CCCCC1N1CCN(c2ccccc2F)CC1)c1ccccc1 (stereo not drawn), the inhibition was 2.71%.
COc1ccc(Cl)cc1NC(=O)Cn1nc(-c2ccc(C)cc2)n(C)c1=S was tested, and the inhibition was 17.9% (active).
In the case of COC(=O)c1sc(NC(=S)NC(=O)c2ccc(C)cc2)nc1C, the inhibition is reported as 1.68%.
CCCN1C2CCCC1CC(NC(=O)NC13CC4CC(CC(C4)C1)C3)C2 (stereo not drawn) was tested, and the inhibition was 2.81%.
Molecule Cc1ccc(C(=O)OC(C)CN2CCOCC2)cc1 (stereo not drawn) has an inhibition of -4.23%.
Cc1ccc(/C=N/NC(=S)NC2CCCCC2)o1 gave an inhibition of -0.34%.
With O=C(Oc1cccc(O)c1)C1CCCCC1 the inhibition was 2.03%.
In the case of CN(C)c1ccc(C2N(C)C(=O)c3ccccc3N2C)cc1 (stereo not drawn), the inhibition is reported as 4.78%.
For Cc1ccc(-c2noc(CNC(=O)c3ccoc3C)n2)cc1, the inhibition was 4.35%.
Molecule CCCCOc1ccc(-c2nnc(-c3ccco3)o2)cc1 has an inhibition of -4.76%.
In the case of COc1ccc(-c2onc3ccc(C(C)=O)cc23)cc1, the inhibition is reported as 3.03%.
Molecule COc1ccc(OCc2cc(C(=O)NCC3(C)COC3)no2)c(Cl)c1 has an inhibition of -3.93%.
In the case of COc1cc(CNC2CCCC2)c(Br)cc1OCc1ccccc1, the inhibition is reported as -1.4%.
COc1ccccc1CN1CCCC(N2CCN(c3ccc(F)cc3)CC2)C1 (stereo not drawn) was tested, and the inhibition was -1.44%.
With COc1ccc(-n2nnnc2-c2nc3ccccc3s2)cc1 the inhibition was 19.1% (active).
For COc1ccc(CNC(=O)/C(C#N)=C/c2cccc(OC)c2OC)cc1, the inhibition was 31.1% (active).
Molecule CC(C)CC[n+]1ccn(C2=C([O-])c3ccccc3C(=O)/C2=N\S(=O)(=O)c2ccccc2)c1 has an inhibition of 6.11%.
Cc1ccsc1C(=O)OCC(=O)c1cc(C)n(CC2CCCO2)c1C (stereo not drawn) was tested, and the inhibition was 82.5% (active).
In the case of O=c1c2ccccc2nc2n1C1(CCCCC1)Cc1ccccc1-2, the inhibition is reported as 4.03%.
CC(C)C[C@@H](NC(=O)[C@H]1CCCN1C(=O)Cc1ccccc1)C(N)=O (PhAc-[dP]-[dL]-NH2) gave an inhibition of -3.77%.
Work on CC(=O)N1CCC(C(=O)OCc2ccc(Cl)cc2)(c2ccccc2)CC1 yielded an inhibition of -1.35%.
Cc1ccc(NC(=O)C(=O)NCc2ccco2)c(C)c1 showed an inhibition of -1.76%.
With CCCCCc1ccc(-c2ccc(C(=O)O)cc2)nc1 the inhibition was 61.1% (active).
CCCCNC(=O)C(=O)c1ccccc1NC(C)=O was tested, and the inhibition was 4.09%.
Work on O=C(Nc1cccc(S(=O)(=O)Nc2ccc(Cl)cc2)c1)c1ccc2c(c1)OCCO2 yielded an inhibition of -6.31%.
With CC(=O)Oc1ccc(-c2nc3c(C)cccc3c(=O)o2)cc1 the inhibition was -3.74%.
In the case of CCOC(=O)CSc1nc(N2CCOCC2)c2c(c1C#N)CC(C(C)C)OC2 (stereo not drawn), the inhibition is reported as 0.22%.
With CC(C)c1ccc(NC(=O)C2CCCN(S(=O)(=O)c3cccnc3)C2)cc1 (stereo not drawn) the inhibition was -1.95%.
CC(=O)Oc1ccc2c(c1)C(=O)c1ccccc1C2=O was tested, and the inhibition was 4.58%.
CCN(C(=O)Cc1c(C(=O)O)n(CC)c2ccccc12)c1ccccc1C gave an inhibition of -6.6%.
With Cc1cccc(-c2c(NC(=O)c3ccco3)oc3ccc(Cl)cc3c2=O)c1 the inhibition was 3.25%.
With COc1ccc(-c2cn3cccnc3n2)cc1 the inhibition was 0%.
In the case of COc1cc(C2CC(=O)c3cnc(NC(C)=O)nc3C2)cc(OC)c1OC (stereo not drawn), the inhibition is reported as -1.32%.
In the case of Cc1ccc2nc(-c3ccc(Br)cc3)cn2c1, the inhibition is reported as 75.1% (active).
For COc1cc(C(=O)OCC(=O)NC(C)CCc2ccccc2)cc(OC)c1OC (stereo not drawn), the inhibition was 0.2%.
With O=C(O)c1cccc(N=NN2CCCCCC2)c1 the inhibition was 37.5% (active).
O=C(Nc1nnc(C2CC2)s1)c1ccccn1 gave an inhibition of 16%.
In the case of CCOc1ccc(C2NC(=S)NC3=C2CCc2ccccc23)cc1 (stereo not drawn), the inhibition is reported as 24.1% (active).
Cc1nn(CC(=O)Nc2ccc(F)cc2)c(=O)c2ccccc12 was tested, and the inhibition was 31.8% (active).
In the case of COC(=O)c1sc(NC(=O)c2ccc(OC)cc2OC)nc1C, the inhibition is reported as 36.3% (active).
CC(=O)c1ccc(N2CCN(C(=O)CCc3ccccc3)CC2)cc1 gave an inhibition of -1.79%.
With CN(CCO)c1ccc(/C=N/Nc2nncc3ccccc23)cc1 the inhibition was 58.9% (active).
COc1cc(C(=O)N2CCN(C)CC2)cc(OC)c1OC showed an inhibition of -1.01%.
Work on c1ccc(CN2CCC(N=C3NN=C(c4ccc5c(c4)OCCO5)CS3)CC2)cc1 yielded an inhibition of 13.2%.
Work on CCOc1cccc(/C=C/c2ccc3ccccc3n2)c1OC(C)=O yielded an inhibition of 11.8%.
